Source: PubChem BioAssay (The Scripps Research Institute Molecular Screening Center)
TEAD-YAP block: TEAD-YAP interaction inhibition; HEK-TIYL cells, TEAD-Gal4/YAP UAS-luciferase luminescence; inhibition, % at 9.12 µM; actives 1.4% (n = 640,000); in the data active = inhibition above about 32%;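 note: 0% = median of test compound wells and 100% = reference inhibitor wells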
MITF primary: human MITF inhibition, primary screen; AlphaScreen MITF homodimerization, bead proximity signal; inhibition, % at 2.6 µM; actives 0.91% (n = 650,000); AID 1259374; in the data active = inhibition above about 50%;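 note: 0% = vehicle wells with protein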
GPR151 activ: activators of human GPR151; Q8TDV0; PathHunter beta-arrestin GPR151 cells, luminescence; activation, % at 11.2 µM; actives 1% (n = 650,000); in the data active = activation above about 4.9%;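 note: 0% = median of compound wells and 100% = cells with positive control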
FBW7 activator: human FBW7 E3 ligase activation, primary screen; Q969H0; AlphaScreen FBW7–phospho-cyclin E peptide binding, activator screen; normalized activity (activation), % at 26.1 µM; actives 0.13% (n = 650,000); AID 1259310; in the data active = normalized activity above about 1.9%;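 note: purified mutant Fbw7 with reduced substrate affinity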
Target sequence (Q969H0 whole entry, looked up): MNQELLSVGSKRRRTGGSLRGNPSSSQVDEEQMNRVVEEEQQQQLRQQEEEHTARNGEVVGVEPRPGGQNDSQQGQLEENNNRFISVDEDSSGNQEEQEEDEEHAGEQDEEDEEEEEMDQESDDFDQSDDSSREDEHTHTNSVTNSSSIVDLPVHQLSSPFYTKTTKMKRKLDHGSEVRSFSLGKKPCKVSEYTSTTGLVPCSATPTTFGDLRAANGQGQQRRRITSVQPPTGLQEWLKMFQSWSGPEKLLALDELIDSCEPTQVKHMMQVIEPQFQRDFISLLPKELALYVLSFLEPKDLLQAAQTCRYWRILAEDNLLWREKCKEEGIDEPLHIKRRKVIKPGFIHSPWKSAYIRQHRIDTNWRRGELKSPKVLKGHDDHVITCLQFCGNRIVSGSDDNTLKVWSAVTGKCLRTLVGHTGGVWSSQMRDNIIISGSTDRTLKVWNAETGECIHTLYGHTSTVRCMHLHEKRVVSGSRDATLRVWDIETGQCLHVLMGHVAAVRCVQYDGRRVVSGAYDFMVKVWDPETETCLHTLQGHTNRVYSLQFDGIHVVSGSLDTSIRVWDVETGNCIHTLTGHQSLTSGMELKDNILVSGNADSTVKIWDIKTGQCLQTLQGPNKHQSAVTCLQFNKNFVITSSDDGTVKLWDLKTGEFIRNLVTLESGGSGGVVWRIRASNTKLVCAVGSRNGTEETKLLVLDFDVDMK
MITF inh conf: human MITF inhibition, confirmation; shares compounds with MITF primary; AID 1259372; AlphaScreen MITF homodimerization, biotin/His-MITF beads; actives 16% (n = 4,700); inhibition, % at 2.6 µM;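 active = inhibition above a cutoff derived from the DMSO control wells, cut at about 28% in these data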;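 note: 0% = MITF dimer wells with DMSO only; inhibitors lower the bead chemiluminescence by keeping MITF from dimerizing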
AlphaScreen intf2: counter-screen: compounds optically interfering with AlphaScreen. shares compounds with MITF primary. LysRS AlphaScreen counterscreen, signal interference, triplicate. inhibition, % at 2.6 µM. actives 7.6% (n = 4,700);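 active = inhibition above a cutoff derived from the DMSO control wells, cut at about 30% in these data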
* = called active by the depositor. In the library only some 3.5% were active in any assay of this set; here they are far more common.

What do the screens show for `O=C(C1CCN(Cc2nc3ccccc3[nH]2)CC1)N1CCc2ccccc2C1`?
TEAD-YAP block: 13; MITF primary: 62*; GPR151 activ: 0; FBW7 activator: 0; MITF inh conf: 6; AlphaScreen intf2: 15

How did Cc1ccc(C(=O)OCc2cn3ccccc3n2)cc1 do in these assays?
TEAD-YAP block: -4; MITF primary: 51*; GPR151 activ: -1; FBW7 activator: 0; MITF inh conf: 11; AlphaScreen intf2: 12

How did CCN1CCN(c2ccc(N=Cc3ccc(OC)c([N+](=O)[O-])c3)cc2)CC1 do in these assays?
TEAD-YAP block: 1; MITF primary: 18; GPR151 activ: 2; FBW7 activator: 1

Results for O=[N+]([O-])c1ccc(S(=O)(=O)N2CCN(Cc3cccc(Br)c3)CC2)cc1 ?
TEAD-YAP block: -7; MITF primary: 77*; GPR151 activ: 1; FBW7 activator: 0; MITF inh conf: 9; AlphaScreen intf2: 13

How did COc1ccc(CN2CCN(Cc3ccc4c(c3)OCO4)CC2)cc1OC do in these assays?
TEAD-YAP block: -1; MITF primary: 82*; GPR151 activ: 0; FBW7 activator: 0; MITF inh conf: 11; AlphaScreen intf2: 9

What do the screens show for `CC(C)(C)c1ccc(/C=C/C(=O)N2CCC(C(N)=O)CC2)cc1`?
TEAD-YAP block: -13; MITF primary: 65*; GPR151 activ: 1; FBW7 activator: 0; MITF inh conf: -6; AlphaScreen intf2: -10

Results for COc1ccc(CN2CCN(C(=O)c3ccncc3)CC2)c(OC)c1 ?
TEAD-YAP block: -16; MITF primary: 60*; GPR151 activ: 0; FBW7 activator: 0; MITF inh conf: 17; AlphaScreen intf2: -5

What do the screens show for `CN1CCN(c2ccc(C(=O)c3cccc(F)c3)cc2)CC1`?
TEAD-YAP block: -42; MITF primary: 0; GPR151 activ: -1; FBW7 activator: 0

What do the screens show for `CS(=O)(=O)N1CCN(Cc2nc3ccccc3[nH]2)CC1`?
TEAD-YAP block: 0; MITF primary: 72*; GPR151 activ: -1; FBW7 activator: 0; MITF inh conf: 8; AlphaScreen intf2: 12

What do the screens show for `Cc1ccccc1Nc1c(C)c(C)nc2ncnn12`?
TEAD-YAP block: -2; MITF primary: -6; GPR151 activ: 0; FBW7 activator: 0

What do the screens show for `O=C(CNCCc1ccc2c(c1)OCCO2)N1CCc2ccccc21`?
TEAD-YAP block: 7; MITF primary: 51*; GPR151 activ: 0; FBW7 activator: 0; MITF inh conf: -3; AlphaScreen intf2: 7

How did CCN1CCN(C/C=C/c2ccccc2OC)CC1 do in these assays?
TEAD-YAP block: 1; MITF primary: 51*; GPR151 activ: 0; FBW7 activator: 0; MITF inh conf: 2; AlphaScreen intf2: -3

Results for CC1Cc2ccccc2N1C(=O)CSc1nnc(CSc2ncccn2)n1C (stereo not given) ?
TEAD-YAP block: 9; MITF primary: -8; GPR151 activ: 0; FBW7 activator: 0

What do the screens show for `CN1CCN(CC(=O)NCc2ccc3c(c2)OCO3)CC1`?
TEAD-YAP block: 10; MITF primary: 83*; GPR151 activ: 0; FBW7 activator: 0; MITF inh conf: 6; AlphaScreen intf2: 18

Results for COc1nc(Nc2cccc(C)c2)nc(N2CCCCC2)n1 ?
TEAD-YAP block: -7; MITF primary: 14; GPR151 activ: 0; FBW7 activator: 0

Results for Clc1cccc(-n2ncc3c(NC4CC4)ncnc32)c1 ?
TEAD-YAP block: -32; MITF primary: -3; GPR151 activ: -1; FBW7 activator: 0

Results for Oc1ccc(CNc2ccccc2Br)c2cccnc12 ?
TEAD-YAP block: 6; MITF primary: 71*; GPR151 activ: 0; FBW7 activator: 0; MITF inh conf: 42*; AlphaScreen intf2: 87*

What do the screens show for `CC(=O)c1ccc(NC(=O)COC(=O)C2CCCCC2)cc1`?
TEAD-YAP block: 14; MITF primary: 13; GPR151 activ: 2; FBW7 activator: 0

How did CSc1ccc(C2C3C(=O)N(c4ccccc4)C(=O)C3ON2c2ccc(Cl)cc2)cc1 (stereo not given) do in these assays?
TEAD-YAP block: 10; MITF primary: -1; GPR151 activ: 1; FBW7 activator: 0

Results for Cc1onc(-c2ccccc2)c1C(=O)Nc1cccc(C#N)c1 ?
TEAD-YAP block: 8; MITF primary: 70*; GPR151 activ: 0; FBW7 activator: 1; MITF inh conf: 9; AlphaScreen intf2: 9

Results for Cc1ccc(OCC(=O)O/N=C(\N)c2ccc([N+](=O)[O-])cc2)c(Br)c1 ?
TEAD-YAP block: 6; MITF primary: 5; GPR151 activ: 0; FBW7 activator: 0

What do the screens show for `CCC(=O)NC(c1ccc(Cl)cc1)c1cc(Cl)c2cccnc2c1O` (stereo not given)?
TEAD-YAP block: -2; MITF primary: -2; GPR151 activ: -1; FBW7 activator: 0

What do the screens show for `CCN1C(C(=O)c2ccccc2)=C(NC(=O)c2ccc(C)cc2)c2ccccc2S1(=O)=O`?
TEAD-YAP block: -1; MITF primary: 54*; GPR151 activ: -1; FBW7 activator: 0; MITF inh conf: -1; AlphaScreen intf2: 0

How did O=C(CNCCCN1CCOCC1)Nc1ccc(N2CCCC2)cc1 do in these assays?
TEAD-YAP block: -5; MITF primary: 54*; GPR151 activ: 0; FBW7 activator: 0; MITF inh conf: 4; AlphaScreen intf2: 19

How did CCOC(=O)c1c(NC(=O)COc2ccc(Br)cc2)sc2c1CCC(C)C2 (stereo not given) do in these assays?
TEAD-YAP block: 2; MITF primary: 1; GPR151 activ: -1; FBW7 activator: 0

How did COc1ccc(Cn2c(C(=O)O)c(CNCc3ccccc3)c3ccccc32)cc1 do in these assays?
TEAD-YAP block: 13; MITF primary: 9; GPR151 activ: 0; FBW7 activator: 0

Results for CC1(C)Cc2ccccc2/C(=C/C(=O)Nc2ccc(Cl)cc2)N1 ?
TEAD-YAP block: -2; MITF primary: 5; GPR151 activ: -1; FBW7 activator: 0

How did O=[N+]([O-])c1ccc(S(=O)(=O)N2CCN(Cc3ccc(Br)cc3)CC2)cc1 do in these assays?
TEAD-YAP block: 6; MITF primary: 61*; GPR151 activ: -2; FBW7 activator: 0; MITF inh conf: 21; AlphaScreen intf2: 36*

How did CCC(C)N1CCN(CC2CC=CCC2)CC1 (stereo not given) do in these assays?
TEAD-YAP block: -1; MITF primary: 62*; GPR151 activ: 0; FBW7 activator: 0; MITF inh conf: 17; AlphaScreen intf2: 17

How did O=C(c1cccc(F)c1)N1CCN(Cc2ccccc2C(F)(F)F)CC1 do in these assays?
TEAD-YAP block: -1; MITF primary: 53*; GPR151 activ: 0; FBW7 activator: 0; MITF inh conf: -16; AlphaScreen intf2: -2

How did COC(=O)c1ccccc1NC(=O)CN1C(=O)c2ccc([N+](=O)[O-])cc2C1=O do in these assays?
TEAD-YAP block: 2; MITF primary: 8; GPR151 activ: -1; FBW7 activator: 0
